The record followed here is ChEMBL document CHEMBL3433997, “St. Jude Leishmania screening dataset” (2016).

The term inhibition denotes the drop in the measured response relative to a control, in per cent.

The target in this assay is Hexose transporter 1 (Plasmodium falciparum) (UniProt O97467). The assay is described as follows: ST_JUDE_LEISH: Cytotoxicity at 2uM final concentration against transgenic Leishmania Mexicana promastigotes LmPfHT that are glucose transport deficient and complemented with the Plasmodium falciparum hexose transporter. Activity is measured by DNA content using SYBR green in vitro. It counts as functional.
As to `COc1cccc(C=NNc2cc(C)nc3c(OC)cccc23)c1`, the inhibition worked out at 1.32%.
With `COc1cc(-c2cc3cc(Cl)c(Cl)cc3[nH]2)ccc1C(=O)NC1CCN(Cc2ccccc2)CC1`, the inhibition stood at 2.67%.
Next, `COc1ccccc1/C=C/C(=O)N(C)C1CCN(CCCCCNC(=O)/C=C/c2ccc(Cl)c(Cl)c2)CC1`: 2.77%; `C=C[C@H]1CN(CCCCCCC)CC[C@H]1CC(=O)Nc1cnnc2ccc(OC)cc12`: 0.25%.
Next, `Cc1ccc(NC(=O)Nc2ccccc2)cc1-c1ccc(C(=O)Nc2ccncc2)cc1`: 7.89%; `Cc1ccccc1C1CCN(C2CCC(NC(=O)/C=C/c3cc(F)cc(F)c3)CC2)CC1` (centres undefined): -0.51%; `CCc1cn(CCc2ccccc2)c2ccc(C(=O)N[C@@H](Cc3ccccc3)[C@H](O)CNC(C)(C)CCCC(C)C)cc12`: -1.07%.
Then `CCOC(=O)c1cc(C(=O)OC)c2ccccn12`, with 0.87%.
In the case of `O=C1OC(c2ccccc2)(c2ccccc2)CN1CC1CCN(Cc2ccc(O)c(Cl)c2)CC1`, the inhibition worked out at 70.4%.
Next, `Cc1cc(C)cc(OCC(O)CN(Cc2cc(Cl)cc(Cl)c2)C(=O)Nc2ccc([N+](=O)[O-])cc2)c1` (centres undefined): 3.99%.
Next, `CCNC(C)(C)CN(Cc1ccc(-c2ccc(C(F)(F)F)cc2)cc1)C(=O)Cn1c(SCc2ccc(F)cc2)nc(=O)c2c1CCC2`: 5.99%.
On to `COc1ccc(OCC(=O)Nc2nc(-c3ccc(OC)cc3)c(C)s2)cc1`, for which the inhibition was found to be 0.94%.
Next, `CCN(CC)Cc1cc(Nc2c3ccc(Cl)cc3nc3cccc(OC)c23)ccc1O`: 11.1%; `CCOc1ccc(NC(=O)c2ccc(CN3CCCN(Cc4cccc(O)c4)CC3)cc2)cc1`: 3.89%.
As for `CS(=O)(=O)c1ccccc1CNC(=O)c1cccc(-c2ccc(-c3nc4cc(C(F)(F)F)ccc4[nH]3)cc2)c1`, the inhibition amounted to 1.77%.
Next, `Cc1ccc(NC(=O)c2ccc(CN3CCCN(Cc4cccc(O)c4)CC3)cc2)cc1C`: 0.45%.
As to `CN(C)c1ccc(C2c3[nH]cnc3CCN2C(=O)Nc2cccc([N+](=O)[O-])c2)cc1` (centres undefined), the inhibition came to 8.52%.
With `CN(C)CCOc1cc(NC(=O)Nc2ccc(-c3ccccc3)cc2Cl)ccc1I`, the inhibition amounted to 0.57%.
As for `CC(=NNC(S)=NC(C)(C)C)c1ccccn1`, the inhibition is 69.5%.
Then `c1cc2c3c(cccc3c1)NC(CCCCCCCCC1=Nc3cccc4cccc(c34)N1)=N2`, with 1.67%; and `O=C(NOCc1ccccc1)c1cc(Cl)ccc1O`, with 3.78%; and `CC(CO)(CO)NCc1cc2ccc3ccsc3c2c2ccccc12`, with 71.3%.
Next, `Cc1cc(OCC2CCN(c3ncc(C(=O)Nc4ccccc4)cc3Cl)CC2)ccc1F`: -2.28%; `COc1cc(Nc2ccnc3cc(-c4nccs4)ccc23)ccc1OCCCc1nc2ccccc2[nH]1`: 4.2%.
